# Most compounds without a hit are left out; they make up all but 2.3% or so of the library.
# Tau fluor counter: Counterscreen qHTS for Inhibitors of Tau Fibril Formation, Fluorescence Polarization; tau K18 P301L Alexa594 fluorescence, heparin fibrillization; 0.93% of 280,000 active; Potency, µM (series often up to 57.7 µM), without a hit: at the highest dose activity change, negative = decrease; further: potency means the concentration at half of the fitted maximal effect; nearly all actives have a fitted effect of over 55% in size
#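 Human K18 P301L tau (15 uM unlabeled plus 0.24 uM Alexa 594-labeled, final) in 100 mM sodium acetate pH 7 was mixed with compound and 20 uM heparin and incubated 6 hr at 37 C.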
# Tau ThT inhib: qHTS for Inhibitors of Tau Fibril Formation, Thioflavin T Binding; Microtubule-associated protein tau (Homo sapiens), P10636; recombinant tau K18 P301L (four-repeat tau fragment), heparin-induced fibrillization, ThT fluorescence; Potency, µM (titrated, usually from 57.4 µM), for inactives: top-dose activity, negative = inhibition, hits mostly inhibitors; 2.1% of 270,000 active; AID 1460, 2008; further: potency means the concentration at half of the fitted maximal effect; nearly all actives have a fitted effect of over 55% in size
#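 Aggregation was driven by heparin (20 uM final) acting on recombinant tau […] bearing P301L in 100 mM sodium acetate pH 7; fibrils were detected with Thioflavin T.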
# USP1 inh: Inhibitors of USP1/UAF1: Primary Screen | recombinant USP1/UAF1, Ub-Rhodamine cleavage fluorescence | AID 743255, 2014 | 0.23% of 390,000 active | Potency, µM (titrated, usually from 57.1 µM), for inactives: top-dose activity change, negative = inhibition, usual class: inhibitors; further: potency means the concentration at half of the fitted maximal effect; nearly all actives have a fitted effect of over 60% in size
# Target sequence (O94782 whole entry, looked up): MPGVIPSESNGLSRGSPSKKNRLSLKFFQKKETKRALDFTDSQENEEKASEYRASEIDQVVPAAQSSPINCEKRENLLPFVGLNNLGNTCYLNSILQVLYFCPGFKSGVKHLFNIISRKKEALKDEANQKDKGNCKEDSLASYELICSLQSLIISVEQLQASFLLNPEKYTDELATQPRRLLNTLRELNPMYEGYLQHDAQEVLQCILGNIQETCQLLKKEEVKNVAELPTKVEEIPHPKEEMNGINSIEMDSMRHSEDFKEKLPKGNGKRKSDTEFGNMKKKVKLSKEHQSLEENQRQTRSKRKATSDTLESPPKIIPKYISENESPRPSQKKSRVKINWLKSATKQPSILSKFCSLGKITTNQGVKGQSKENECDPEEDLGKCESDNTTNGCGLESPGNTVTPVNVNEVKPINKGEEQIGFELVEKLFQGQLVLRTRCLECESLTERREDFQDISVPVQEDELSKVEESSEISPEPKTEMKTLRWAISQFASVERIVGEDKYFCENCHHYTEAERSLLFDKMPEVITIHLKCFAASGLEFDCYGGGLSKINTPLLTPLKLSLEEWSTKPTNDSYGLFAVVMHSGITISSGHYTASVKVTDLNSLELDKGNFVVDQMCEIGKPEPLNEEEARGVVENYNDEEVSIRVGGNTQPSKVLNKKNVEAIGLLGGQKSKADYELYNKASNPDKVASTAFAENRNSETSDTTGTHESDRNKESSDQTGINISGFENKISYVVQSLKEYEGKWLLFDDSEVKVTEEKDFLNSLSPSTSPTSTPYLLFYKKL
#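 USP1/UAF1 complex at 1 nM was preincubated with compound for 15 min at room temperature, then Ub-Rho substrate (150nM final) was added. Fluorescence (480/540 nm) was read kinetically, 6 reads every 60 seconds.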
# FBPA coupling cs: qHTS Assay for Inhibitors of Fructose-1,6-bisphosphate Aldolase from Giardia Lamblia: Coupling assay counterscreen; 0.67% of 290,000 active; coupling enzyme system counterscreen, AmpLite Red fluorescence; activity change, negative = inhibition, % at 58.2 µM, hits read low; in the data active means activity change below about -30%
#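 First, compound is pin-transferred into glyceraldehyde-3-phosphate coupling-enzyme reagent at 57.5 uM final and held 10 min at RT. Next, substrate, coupling system and AmpLite Red are added. After 20 min RT, fluorescence (525/598 nm) is read.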
# Tau FP inhib: qHTS for Inhibitors of Tau Fibril Formation, Fluorescence Polarization | Microtubule-associated protein tau (Homo sapiens), P10636 | K18 P301L tau heparin fibrillization, Alexa594 FP, 6 h | Potency, µM (top dose mostly 57.7 µM), without a hit: top-dose activity, negative = inhibition, usual class: inhibitors | 0.39% of 280,000 active | AID 1468, 2008; further: potency means the concentration at half of the fitted maximal effect; nearly all actives have a fitted effect of over 55% in size
#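 Human tau K18 […] P301L fragment, 15 uM unlabeled plus 0.24 uM Alexa 594-labeled tau (final), with compound and 20 uM heparin in 100 mM sodium acetate pH 7; 6 hr at 37 C, then Alexa 594 FP read.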
# Starred values were filed as active, the others as inactive; i = inactive; ? = inconclusive; · = not tested or not shown; [ ] = remark or other dose. Unless noted, the call rests on the fitted dose curve; in most records, active means well fitted curve in the direction sought with a large enough effect; inconclusive means small, poorly fitted or top-dose-only effect, or another doubt; inactive means no such curve, though single readings can be large; an effect the other way counts as inactive or inconclusive. On the % scale 0 is the no-effect control and ±100 the full control effect.
SMILES,Tau fluor counter,Tau ThT inhib,USP1 inh,FBPA coupling cs,Tau FP inhib
O=C(NCCc1nc2ccccc2[nH]1)c1cc([N+](=O)[O-])cc([N+](=O)[O-])c1,-14.9%,?,-19.7%,2.6,3.0%
Cc1ccc(/C=C2/NC(=O)N(Cc3ccccc3)C2=O)o1,-21.0%,31.6µM*,-24.7%,-10.3,?
COc1ccccc1CNC(=O)c1c[nH]c2ccc(S(=O)(=O)Nc3cc(C)cc(C)c3)cc2c1=O,?,4.1%,?,·,8.91µM*
CCOC(=O)c1ccccc1NC(=O)N1CC(C)Oc2ccc(C)cc21 (stereo not drawn),2.82µM*[quencher],0.5%,?,·,?
Cc1ccc(NC(=O)Nc2nnc(Cc3ccc([N+](=O)[O-])cc3)s2)cc1C,5.01µM*[quencher],?,-1.4%,-0.6,?
O=c1cc(-c2ccc(O)cc2O)oc2ccccc12,-16.3%,-17.6%,·,-1.1,5.1%
CCC1CCCCN1S(=O)(=O)c1cc2c3c(c1)CC(=O)N3CCC2 (stereo not drawn),-5.6%,0.1%,?,·,?
CN1c2ccccc2C(C)(C)C12C=Cc1cc(O)ccc1O2 (stereo not drawn),?,?,-24.9%,-17.1,3.4%
COC(=O)c1cccc(-c2ccc(C(c3c(C)[nH][nH]c3=O)c3c(C)[nH][nH]c3=O)o2)c1,-25.5%,7.94µM*,?,-45.5*,?
CCc1ccc2oc(-c3cc(N)ccc3O)nc2c1,?,?,-4.0%,-8.1,10.9%
CC1=NN(c2ccccc2)C(=O)/C1=C\c1cc(C)n(-c2ccccc2)c1C,-26.4%,7.94µM*,-18.9%,0.8,-4.1%
COc1ccc2[nH]c3c(NCCC4=CCCCC4)ncnc3c2c1,7.94µM*[quencher],?,-16.3%,-0.8,?
O=[N+]([O-])c1ccc(O)c(C=Nc2ccc3oc(Cc4ccc(Cl)cc4)nc3c2)c1,?,?,·,-35.3*,-11.9%
CCC1CN(C(=O)N2CCC(C(=O)NCCc3ccc(Cl)cc3)CC2)c2ccccc2O1 (stereo not drawn),5.01µM*[quencher],-4.3%,?,·,12.5%
Cc1[nH]c2ccccc2c1C(=O)CSC(=S)N(C)C1CCCCC1,?,-13.7%,-2.3%,-10.3,25.1µM*
O=[N+]([O-])c1ccc(-c2c[nH]c(=S)[nH]2)cc1,?,25.1µM*,-11.9%,3.1,?
CSc1ccc(/C=C/C(=O)c2ccc(NC(=O)C(C)C)cc2)cc1,-20.8%,?,?,1.6,-4.8%
CN1CCN(C2=CC3=CC(=C(C#N)C#N)CCC3CC2)CC1 (stereo not drawn),-19.5%,?,i[2.29 µM],0.0,-9.0%
CCOc1ccccc1NC(=O)C(=O)NCCc1sc2nc(-c3ccc(OC)cc3)nn2c1C,-11.1%,-4.6%,-5.9%,·,2.4%
Brc1ccc(-c2cn3c(n2)CCc2ccc4cccnc4c2-3)cc1,-17.7%,?,-21.5%,-30.5*,1.0%
Cc1cc2nc3ccc(=[N+](C)C)cc-3sc2cc1N,?,1.12µM*,?,-41.6*,8.91µM*
CCOc1cc(NC2CS(=O)(=O)CC2O)c(OCC)cc1NC(=O)c1ccccc1 (stereo not drawn),-8.4%,-7.6%,-10.6%,-41.0*,5.4%
CS(=O)(=O)N(CC(=O)Nc1ccc(Br)cc1)c1ccccc1Br,-18.4%,4.4%,-18.7%,·,-9.8%
CCOc1c(OC(C)=O)ccc(/C=C2\N=C(SCC)SC2=O)c1[N+](=O)[O-],17.8µM*[quencher],14.1µM*,?,0.4,?
COc1ccc(-c2cnc(C)o2)cc1S(=O)(=O)Nc1ccc(F)cc1F,-9.5%,-2.5%,-19.9%,·,-7.4%
SMILES,Tau fluor counter,Tau ThT inhib,USP1 inh,FBPA coupling cs,Tau FP inhib
CC1(C)Cc2c(C#N)c(N)n(-c3ccccc3)c(=S)c2CO1,-20.3%,?,-10.0%,-16.7,-16.2%
CC(C)(C)OC(=O)[C@H](Cc1ccccc1)NC(=O)c1[nH]cnc1C(=O)Nc1ccc(Cl)cc1,?,14.9%,-32.6%,-1.1,12.6µM*
CN(C)c1cccc2c1c(NC(=O)Nc1ccc(Cl)cc1Cl)nn2C,?,?,?,-22.6,2.2%
CCn1c(SCC(=O)Nc2ccc(C)cc2Br)nnc1-c1nonc1NC(C)=O,-3.5%,-16.1%,-5.8%,·,7.7%
O=C1c2ccccc2-c2onc3c(Br)cc(NC4CCCCC4)c1c23,-11.9%,11.2µM*,?,·,?
CCCCn1c(NCc2cc(Cl)ccc2O)nc2ccccc21,?,1.7%,-24.6%,·,-11.7%
COc1ccc(N=Nc2c(C)n[nH]c2C)cc1,·,·,-0.6%,2.8,·
COc1cc2cccc(OC)c(=O)c2c(OC)c1OC,-6.0%,-13.6%,6.7%,-2.0,-11.7%
c1ccc2nc3c(nc2c1)c1ccccc1n3CCN1CCOCC1,-12.0%,-16.2%,-12.8%,-5.2,-20.1%
CC1CN(C(=O)N2CCC(C(=O)NC3CCCCCC3)CC2)c2ccccc2O1 (stereo not drawn),1.7%,8.7%,4.4%,·,?
COc1cccc(OCc2nc3ccccc3n2CCOc2ccc(C)cc2)c1,-17.8%,?,?,·,-1.1%
O=C1OC(c2ccccc2)=N/C1=C\C=C\c1ccco1,-12.3%,14.1µM*,-12.3%,3.9,-4.4%
COc1ccccc1CNc1ncnc2ccc(-c3ccccc3OC)cc12,·,·,·,1.5,·
CCCSc1nc(-c2ccc(OC)cc2)cc(-c2ccccc2OC)c1C#N,?,22.4µM*,-21.5%,·,25.1µM*
CCSc1nc2ccccc2n1C(=O)/C=C\c1ccc(OC)c(OC)c1,-17.5%,10µM*,-18.0%,-2.0,?
CC1=C(C(=O)O)N2C(=O)C(NC(=O)C(N)c3ccc(O)cc3)C2SC1 (stereo not drawn),?,28.2µM*,·,-1.4,?
Cc1coc2cc3oc(=O)c4c(c3cc12)CCC4,0.3%,-4.4%,·,-2.4,0.2%
CCN(CC)c1ccc(NC(=O)C2CCN(c3nnc(-n4cccc4)s3)CC2)c(C)c1,-29.0%,?,-21.8%,·,0.5%
CNC(=S)NNc1nncc2ccccc12,-0.7%,-5.7%,-5.4%,1.5,1.7%
c1ccc(-c2cc3c(ccc4nonc43)nn2)cc1,-5.5%,-8.0%,-15.3%,2.2,-3.0%
Fc1ccc(N=c2ssnc2Cl)c(F)c1,-15.2%,14.1µM*,-30.9%,1.5,?

# Source: PubChem BioAssay
